# High-throughput results (PubChem)
# A selection: hits, their analogues and other compounds. The true share with any hit is near 2.3%.
# CF NFkB block = cystic fibrosis NF-kB activation inhibition; inhibition, % at 5 µM; AID 588850; actives 0.86% (n = 360,000); KKLEB NF-kB-GFP reporter, PAF-induced, GFP fluorescence overnight;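 active means at least 50% inhibition at 5 µM, scaled per plate between neutral and stimulator controls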;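 further: PAF is a Pseudomonas aeruginosa culture filtrate used as stimulus; plate controls were PAF-stimulated DMSO wells for no effect and unstimulated DMSO wells for full effect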
# TWEAK-Fn14 inh = TWEAK-Fn14 signaling inhibition | TWEAK-stimulated Fn14 reporter cells, luciferase luminescence, 8 h | inhibition, % at 10 µM | actives 2% (n = 360,000); in the data active means inhibition above about 50%
# HIF-2a inh = blocks HIF-2a reporter activity; 786-0 RCC cells HIF-2a reporter, luciferase luminescence, overnight; inhibition, % at 18.8 µM; actives 0.72% (n = 360,000); AID 624352;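 active means inhibition of the luminescence signal of 40% or more relative to plate controls, in a single-dose primary screen at 18.75 µM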
# KKLEB cytotox = reduces viability of KKLEB cystic fibrosis airway cells. KKLEB CF airway cells viability, ATPlite luminescence, overnight; stronger effect = lower value; cells stimulated with P. aeruginosa culture filtrate. actives 0.36% (n = 360,000). activity change (cytotoxicity), % at 5 µM. AID 602141;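 active means corrected activity change at or below -50% at 5 µM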
# LGR2 antag = Drosophila LGR2 receptor signaling inhibition. AID 720647. actives 0.35% (n = 380,000). HEK293 LGR2, CRE-luciferase, bursicon-stimulated, 4 h. inhibition, % at 9.99 µM;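 active means drop in luminescence signal, shown as inhibition above about 50% in the replicate tests, limit read from the data, passing the limit was not always enough; inconclusive means probably only some replicates passing the limit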;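 further: agonist challenge used bursicon conditioned medium at about half maximal strength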
# iPSC survival up = enhancers of human iPSC single-cell survival; actives 0.044% (n = 360,000); hiPSC single-cell survival, ATPlite luminescence; 100% = ROCK inhibitor wells, 0% = DMSO; survival enhancement, % at 20 µM; in the data active means survival enhancement above about 18%;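 further: cells exposed to compounds for 16 hours before the ATP read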
# Mdm2 MdmX conf = Mdm2/MdmX (human) interaction inhibition, confirmed. SaOS-2 split-luciferase Mdm2/MdmX complementation, luminescence. inhibition, % at 8 µM. shares compounds with HIF-2a inh. actives 99% (n = 740);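 active means mean inhibition of the luminescence signal across two replicates at or above 26 percent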
# Target sequence (O15151 whole entry, looked up): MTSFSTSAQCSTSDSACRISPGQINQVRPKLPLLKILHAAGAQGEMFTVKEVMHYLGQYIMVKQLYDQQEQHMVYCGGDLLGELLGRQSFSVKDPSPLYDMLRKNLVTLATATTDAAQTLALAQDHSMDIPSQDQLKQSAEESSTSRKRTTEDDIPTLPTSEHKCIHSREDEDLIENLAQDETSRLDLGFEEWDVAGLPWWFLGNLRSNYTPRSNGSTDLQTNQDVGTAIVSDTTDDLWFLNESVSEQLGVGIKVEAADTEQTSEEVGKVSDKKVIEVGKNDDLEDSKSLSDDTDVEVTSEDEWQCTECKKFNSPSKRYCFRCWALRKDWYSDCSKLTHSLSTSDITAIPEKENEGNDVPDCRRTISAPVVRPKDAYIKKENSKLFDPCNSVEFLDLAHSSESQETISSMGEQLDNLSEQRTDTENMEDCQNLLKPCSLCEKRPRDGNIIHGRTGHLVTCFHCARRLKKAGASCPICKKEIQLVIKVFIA
# Target sequence (Q00987 whole entry, looked up): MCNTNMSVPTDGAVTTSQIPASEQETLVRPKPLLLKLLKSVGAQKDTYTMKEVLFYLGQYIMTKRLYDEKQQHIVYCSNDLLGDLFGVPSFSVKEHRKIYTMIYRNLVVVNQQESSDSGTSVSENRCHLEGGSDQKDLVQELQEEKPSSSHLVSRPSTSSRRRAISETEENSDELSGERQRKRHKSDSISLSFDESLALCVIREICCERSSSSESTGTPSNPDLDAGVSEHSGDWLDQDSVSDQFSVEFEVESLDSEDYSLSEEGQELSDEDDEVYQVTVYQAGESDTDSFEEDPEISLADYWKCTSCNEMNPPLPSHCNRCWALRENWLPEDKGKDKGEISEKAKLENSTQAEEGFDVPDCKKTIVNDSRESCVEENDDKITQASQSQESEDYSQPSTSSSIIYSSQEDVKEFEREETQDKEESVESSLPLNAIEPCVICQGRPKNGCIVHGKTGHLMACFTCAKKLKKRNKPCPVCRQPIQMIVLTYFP
# HIF-2a conf = HIF-2a inhibition, single concentration confirmation; shares compounds with HIF-2a inh; inhibition, % at 18.8 µM; actives 56% (n = 1,800); 786-0 RCC cells, HIF-2a luciferase reporter luminescence, overnight;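 active means mean inhibition across four replicates of at least 40 percent at the single tested concentration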
# HIF-1a counter = counter-screen for HIF-2a inhibitors: HIF-1a inhibition in MiaPaCa-2 cells. actives 72% (n = 1,800). inhibition, % at 18.8 µM. MiaPaCa-2 HIF-1a luciferase reporter, desferoxamine, overnight. shares compounds with HIF-2a inh;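 active means mean inhibition of the reporter signal across four replicates at the single tested dose of 50% or more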
# Numbers without * were called inactive; ? = inconclusive; · = no result given.
SMILES,CF NFkB block,TWEAK-Fn14 inh,HIF-2a inh,KKLEB cytotox,LGR2 antag,iPSC survival up,HIF-2a conf,HIF-1a counter,others
CN(C)CCCN(C(=O)c1ccc(S(=O)(=O)N2CCc3ccccc3C2)cc1)c1nc2ccc(F)cc2s1,-20,-208,73*,-38,12,0,15,103*,
C[C@]12CCC(=O)C=C1CC[C@@H]1[C@@H]2C(=O)C[C@@]2(C)[C@H]1CC[C@]2(O)C(=O)CO,25,-2,8,12,-4,-2,·,·,
COc1ccc(-c2ccc(C(C)=O)cc2)cc1[C@H]1[C@H]2C=CC[C@@H](C)[C@@H]2C(=O)N1Cc1ccccc1,36,6,25,2,7,-1,·,·,
COc1ccc(-c2cc3nc(C)n(N)c(=O)c3s2)cc1,-17,101*,87*,-39,101*,-1,·,·,Mdm2 MdmX conf=95*
CCc1ccc(Nc2n[n+](-c3ccccc3)c(-c3cc(OC)c(OC)cc3Br)s2)cc1,-32,-24,25,-7,1,5,·,·,
CCS(=O)(=O)N[C@@H]1CC[C@@H](CC(=O)Nc2ccc(-c3ccccc3)cc2)O[C@@H]1CO,·,·,·,·,-3,·,·,·,
COCC(=O)N1CC2(C1)CN(Cc1ccccn1)[C@@H](CO)c1[nH]c3cc(OC)ccc3c12,·,·,·,·,3,·,·,·,
CO[C@@H]1CN(C)C(=O)c2ccc(NS(C)(=O)=O)cc2OC[C@H](C)N(Cc2cccnc2)C[C@@H]1C,·,·,·,·,6,·,·,·,
CC(C)(C)C(=O)Nc1ccc(NC(=O)c2ccco2)nc1,-3,104*,90*,-31,98*,-1,96*,96*,Mdm2 MdmX conf=98*
CCC(=O)Nc1ccc(C(=O)Cn2ncc(Cl)c(Cl)c2=O)cc1,44,76*,90*,-4,9,-1,-9,105*,
NC(=O)c1cccc(-c2coc3c(C(=O)NCCc4ccccc4)cccc23)c1,-8,41,-149,6,·,2,·,·,
CSCCOC(=O)C1=C(C)NC(=O)NC1c1ccc2c(c1)OCO2 (stereo not drawn),-10,-6,19,6,-3,0,·,·,
CCc1ccc(/C=C2/SC(=S)N(CCCC(=O)Nc3cccc(C(=O)O)c3)C2=O)cc1,24,-18,23,-18,-8,1,·,·,
Cc1c(CCC(=O)O)c(=O)oc2cc(OCc3ccccc3Br)ccc12,36,24,78*,-13,-9,-1,92*,52*,
COCCn1c(C)cc(C(=O)COc2cccnc2[N+](=O)[O-])c1C,-3,-7,51*,9,-11,0,65*,71*,
CCCCc1ccc(Nc2nc(CCC)cc(=O)[nH]2)cc1,-12,5,-16,-2,·,1,·,·,
Cc1ccc2nc(N3CCN(c4cccc(C)c4C)CC3)c3nnnn3c2c1,-5,26,3,3,·,1,·,·,
Fc1ccc(/C=C2\CCCC3=C2Nc2ncnn2C3c2ccc(F)cc2)cc1 (stereo not drawn),80*,35,86*,-44,·,-2,16,66*,
CO[C@@H]1CN(C)C(=O)c2ccc(NC(=O)Cc3ccccc3)cc2OC[C@H](C)NC[C@@H]1C,·,·,·,·,2,·,·,·,
O=C(Nc1nccs1)[C@H]1[C@H](CO)[C@H]2Cn3c(cccc3=O)[C@H]2N1C(=O)C1CCCC1,·,·,·,·,-1,·,·,·,
O=C(Nc1ccccc1)Nc1ccc(Br)cc1F,-5,-15,-304,27,·,-1,·,·,
C[C@@H]1CN([C@@H](C)CO)C(=O)c2cc(Br)cnc2O[C@H]1CN(C)Cc1ccncc1,·,·,·,·,6,·,·,·,
C[C@H]1CN([C@@H](C)CO)S(=O)(=O)c2ccc(C#Cc3ccccc3)cc2O[C@H]1CN(C)C,·,·,·,·,17,·,·,·,
CC1=CC(=C2C(=O)c3ccccc3C2=O)C=C(C)N1Cc1ccco1,-20,1,-183,2,-56,1,·,·,
O=C(O)c1cccc(C(=O)Nc2cccc(NC(=O)C3CCCO3)c2)c1 (stereo not drawn),-5,9,49*,1,·,0,48*,-32,
SMILES,CF NFkB block,TWEAK-Fn14 inh,HIF-2a inh,KKLEB cytotox,LGR2 antag,iPSC survival up,HIF-2a conf,HIF-1a counter,others
S=C(Nc1ccccc1)Nc1ccc(OCc2ccc(Cl)cc2Cl)cc1,2,32,93*,0,·,3,98*,100*,
CCCCCCCCCCn1ccc(=N)cc1,40,33,37,-47,36,-1,·,·,Mdm2 MdmX conf=98*
C=CCn1cccc(/C=C/C(=O)c2ccc(C(C)(C)C)cc2)c1=S,37,2,70*,-52*,12,-4,61*,105*,
CC(=NNC(=S)Nc1ccc(C)cc1)c1ccccn1,-18,-43,61*,14,-32,-1,-28,2,
O=C(O)CCC(=O)c1ccc2c(c1)OCCO2,-2,-30,-26,6,-8,-2,·,·,
COc1ccc(OC)c(C(=O)/C=C/c2ccccc2C(F)(F)F)c1,-4,59*,74*,-14,·,-1,26,105*,
CSc1ccccc1OCc1cc(C(=O)NC2CCOC(C)(C)C2)no1 (stereo not drawn),-36,1,-33,32,2,0,·,·,
CCN(CC)C(=O)c1ccc2nc3ccccc3nc2c1,-10,12,-76,9,0,-1,·,·,
C=CCOc1cccc(C(=O)/C=C2/C(=O)Nc3ccccc32)c1,86*,30,59*,-52*,5,-1,59*,105*,
CCOC(=O)COc1ccc(S(=O)(=O)NCCC2=CCCCC2)cc1,10,12,54*,0,15,-2,7,-1,
Cn1cc([N+](=O)[O-])c(C(=O)Nc2ccn(C34CC5CC(CC(C5)C3)C4)n2)n1,28,-14,49*,-2,6,6,60*,57*,
O=C(CCl)N(c1ccccc1)c1c[nH]c2ccccc12,64*,69*,73*,-54*,·,-4,53*,104*,Mdm2 MdmX conf=103*
O=C(Cc1coc2cc3c(cc12)CCC3)OCC(=O)N1CCCC1=O,35,83*,80*,-16,2,2,77*,83*,
N#Cc1c(N)nc(SCc2ccncc2)c(C#N)c1-c1cccs1,4,43,45*,-4,·,2,29,61*,
